According to ChEMBL document CHEMBL1961873, “Compounds: GSK PKIS; Assays: Nanosyn kinase panel” (2012):

Each compound was assayed against Angiopoietin-1 receptor (Homo sapiens) (UniProt Q02763). Settings: at 0.1 µM.
Chain of Angiopoietin-1 receptor (Homo sapiens) (Q02763 whole entry): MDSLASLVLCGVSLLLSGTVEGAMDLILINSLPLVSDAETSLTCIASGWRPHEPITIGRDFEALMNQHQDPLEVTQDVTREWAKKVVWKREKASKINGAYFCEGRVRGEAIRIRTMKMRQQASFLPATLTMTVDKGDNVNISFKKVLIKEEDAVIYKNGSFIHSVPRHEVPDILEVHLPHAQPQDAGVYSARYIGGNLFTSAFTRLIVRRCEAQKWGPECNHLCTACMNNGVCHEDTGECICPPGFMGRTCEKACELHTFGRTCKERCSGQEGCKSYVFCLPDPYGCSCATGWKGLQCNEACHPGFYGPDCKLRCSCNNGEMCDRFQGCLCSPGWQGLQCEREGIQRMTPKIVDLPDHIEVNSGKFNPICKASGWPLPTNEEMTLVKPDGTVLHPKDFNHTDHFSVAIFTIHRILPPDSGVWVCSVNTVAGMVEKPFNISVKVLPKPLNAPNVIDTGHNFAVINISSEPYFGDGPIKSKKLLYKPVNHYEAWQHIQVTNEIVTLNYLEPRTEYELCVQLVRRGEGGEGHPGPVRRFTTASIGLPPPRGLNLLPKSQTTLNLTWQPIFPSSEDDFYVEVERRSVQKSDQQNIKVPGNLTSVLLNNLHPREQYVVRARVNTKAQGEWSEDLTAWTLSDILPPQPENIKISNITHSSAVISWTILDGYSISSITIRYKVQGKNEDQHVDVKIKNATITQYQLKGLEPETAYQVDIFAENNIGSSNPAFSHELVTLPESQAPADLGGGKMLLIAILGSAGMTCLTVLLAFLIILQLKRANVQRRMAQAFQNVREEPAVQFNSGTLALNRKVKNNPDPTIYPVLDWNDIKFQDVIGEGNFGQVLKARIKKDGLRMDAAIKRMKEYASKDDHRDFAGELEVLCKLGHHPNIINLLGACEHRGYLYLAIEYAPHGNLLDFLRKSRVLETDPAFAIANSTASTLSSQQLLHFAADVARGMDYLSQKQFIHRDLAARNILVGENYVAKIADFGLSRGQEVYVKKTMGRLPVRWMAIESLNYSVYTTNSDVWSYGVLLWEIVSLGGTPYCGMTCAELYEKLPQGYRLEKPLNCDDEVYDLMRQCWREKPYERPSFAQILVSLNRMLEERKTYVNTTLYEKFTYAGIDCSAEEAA

Row | Compound | inhibition [%]
1 | COc1cc2ncnc(Nc3ccc(C)c(O)c3)c2cc1OC | 3.58
2 | Cc1cc(-c2ccccn2)cc(C)c1/C=C/c1cncc(-c2nn[nH]n2)c1 | 2.01
3 | CC(C)c1ccc2c(c1)NC(=O)/C2=N/Nc1ccc(S(N)(=O)=O)cc1 | 1.55
4 | CCn1c(-c2nonc2N)nc2ccc(F)cc21 | 2.7
5 | CN(c1ccc(NC(=O)Nc2ccc(OC(F)(F)F)cc2)cc1)c1ccnc(Nc2cccc(S(N)(=O)=O)c2)n1 | 36
6 | c1ccc(Nc2ncc(-c3ccccc3)o2)cc1 | 3.52
7 | CCOc1nccc2c1nc(-c1nonc1N)n2CC | 2.25
8 | COc1cccc(-n2ncc3c(N/N=C/c4ccc(S(C)(=O)=O)cc4)ncnc32)c1 | 7.64
9 | Cc1ccc2c(-c3ccnc(Nc4cccc(C(F)(F)F)c4)n3)c(-c3ccccc3)nn2n1 | 3.55
10 | NS(=O)(=O)c1cccc(Nc2cc(-c3ccc(F)cc3)n[nH]2)c1 | 0.52
11 | CCCN1CCCC(c2ccc(Nc3nc(Nc4cc(F)ccc4C(N)=O)c4cc[nH]c4n3)c(OC)c2)C1 (configuration not stated) | 4
12 | c1ccc(Cc2nc3ccc(Nc4ncnc5ccccc45)cc3[nH]2)cc1 | 2.5
13 | CN1CCN(C(=O)c2ccc(NC(=O)Nc3ccc(N(C)c4ccnc(Nc5ccc(CS(C)(=O)=O)cc5)n4)cc3)cc2)CC1 | 33.2
14 | N#Cc1cccc(Nc2nccc(-c3cnn4ncccc34)n2)c1 | 3.66
15 | Nc1nccc(-c2c(-c3ccc(F)cc3)ncn2CCCN2CCOCC2)n1 | 8.3
16 | COc1cc(/C=N/Nc2ncnc3c2cnn3C(C)C)ccc1O | 0.88
17 | O=C(Nc1ccc(Oc2ccc3[nH]c(NC(=O)c4ccco4)nc3c2)cc1)Nc1cc(C(F)(F)F)ccc1F | 49.4
